The target in test [1] is Glutathione peroxidase 1 (Homo sapiens) (UniProt P07203). Nature of the test: Primary qHTS Assay for Inhibitors of Recombinant Selenoprotein Glutathione Peroxidase 1 (GPX1) (AID 1845191). Further: nearly all actives have a fitted effect of over 65% in size. On activity, negative = inhibition: on the % scale 0 is the no-effect control and ±100 the full control effect. The essentials: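 GPX1 10 nM, GR 100 nM, GSH 1 mM, NADPH 0.5 mM, CHP 0.5 mM (final). 30-min cpd preincubation, RT. Ex340/Em450 read t=0, t=15 min.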
On the technique in general: Quantitative high-throughput screening tests each substance at several concentrations.

Test [2] addresses Phospholipid hydroperoxide glutathione peroxidase GPX4 (Homo sapiens) (UniProt P36969). Nature of the test: Primary qHTS Assay for Inhibitors of Recombinant Selenoprotein Glutathione Peroxidase 4 (GPX4) (AID 1845192). Further: nearly all actives have a fitted effect of over 65% in size. The gist of the method:
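qHTS, GR-coupled: GPX4 200 nM + cpd 30 min RT → GSH 1 mM, NADPH 0.5 mM, GR 100 nM → CHP 0.5 mM start; fluor 340/450 at t0 and t15 min; no-enzyme wells as control.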

The target of test [3] is Luciferin 4-monooxygenase (Photinus pyralis) (UniProt P08659). Kind of test: Primary firefly luciferase (FLuc) qHTS assay for identification of artifact compounds. (AID 1845220). Further: nearly all actives have a fitted effect of over 60% in size. The essentials: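 In this counter-screen for luciferase artifacts, test compounds met substrate (10 uM each luciferin and ATP) before 10 nM enzyme started the reaction. Light output was measured 5 min later.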

Test [4] in a line: Primary fluorescence-based thiol-reactive (MSTI) qHTS assay for identification of artifact compounds. (AID 1845221). Further: nearly all actives have a fitted effect of over 65% in size. Further: potency means the concentration at half of the fitted maximal effect.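 On activity change, negative = thiol reactive: series mostly up to about 54 µM; thiol-reactive compounds lower the probe fluorescence signal.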 The gist of the method:
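In PBS pH 7.4 with 2% DMSO, each compound met 4 uM MSTI for one hour at ambient temperature, shielded from light, before fluorescence detection.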

For test [5], the system named is Nanoluciferase (engineered Oplophorus gracilirostris luciferase). Nature of the test: Primary Nanoluciferase (NLuc) qHTS assay for identification of artifact compounds. (AID 1845222).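 Further: NLuc secreted into diluted conditioned medium of S16 cells; series mostly up to about 54 µM.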 The gist of the method: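 Using secreted nanoluciferase in S16 culture medium (0.22 um filtered, 1:55 dilution), compounds were preincubated 15 min at RT. Signal was generated with Nano-Glo reagent (1:100) over 5 min.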

A short description of test [6]: Primary redox qHTS assay for identification of artifact compounds. (AID 1845223).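 Further: 0% = DMSO and 100% = reference compound.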 The gist of the method: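 Redox-cycling detection via DTT (250 uM final) oxidation coupled to Amplex Red (25 uM)/HRP (250 mU/mL) in HBSS. 15 min preincubation plus 30 min after DTT, room temperature. Ex/Em 525/598 nm; 4-parameter Hill fit against DMSO and 10 uM DA3003.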

The record followed here is PubChem BioAssay (NCATS).

A number with no mark means an inactive call. Results filed as inconclusive are left out. Active and inactive are the calls of the source. The call rests on the fitted dose curve; in most records, active means well fitted curve in the direction sought with a large enough effect; inconclusive means small, poorly fitted or top-dose-only effect, or another doubt; inactive means no such curve, though single readings can be large; an effect the other way counts as inactive or inconclusive.

Sequence of Glutathione peroxidase 1 (Homo sapiens) (P07203 whole entry, looked up): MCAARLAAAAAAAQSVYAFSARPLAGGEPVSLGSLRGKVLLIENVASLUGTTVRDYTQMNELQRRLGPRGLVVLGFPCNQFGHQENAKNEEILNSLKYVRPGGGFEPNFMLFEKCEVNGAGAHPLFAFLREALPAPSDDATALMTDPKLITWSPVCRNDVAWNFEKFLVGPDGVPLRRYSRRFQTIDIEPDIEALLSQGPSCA
Sequence of Phospholipid hydroperoxide glutathione peroxidase GPX4 (Homo sapiens) (P36969 whole entry, looked up): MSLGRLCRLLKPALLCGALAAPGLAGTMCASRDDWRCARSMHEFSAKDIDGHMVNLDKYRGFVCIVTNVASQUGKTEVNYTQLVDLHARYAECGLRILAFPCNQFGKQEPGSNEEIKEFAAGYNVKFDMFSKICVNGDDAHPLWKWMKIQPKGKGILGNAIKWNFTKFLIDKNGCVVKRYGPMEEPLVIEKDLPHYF

Take `C[C@@H]1C[C@@H](O)[C@@]23CO[C@]2(CO)CCC[C@@H]3[C@@]12C[C@@H](c1ccoc1)OC2=O`: the Potency result in test [1], in test [2], in test [3], in test [4], in test [5] and in test [6] was “inactive” in each case.
Consider `CC1OC(O[C@H]2CC[C@@]3(C)C(CC[C@]4(C)C3CC=C3C5CC(C)(C)CC[C@]5(C(=O)OC5OC(CO)C(OC6OCC(OC7OCC(O)C(O)C7O)C(O)C6O)C(O)C5O)CC[C@]34C)C2(C)C)C(O)C(O)C1OC1OC(CO)C(O)C(OC2OC(CO)C(O)C(O)C2O)C1O` (stereo not given in full), for which the Potency result in test [1] and in test [2] was “inactive” throughout. Also, the outcome in test [3] is “inactive [at 11.6 µM]”. The activity change, negative = thiol reactive in test [4] was 250% [at 11.5 µM]. In addition, the activity, negative = inhibition in test [5] was 0.21% [at 11.6 µM]. The redox activity (% of DA3003) in test [6] was 2.88% [at 11.5 µM].
Regarding `CC(=O)OC1CC2(C)C(CCC(C)C23Cc2c(O)cc4c(c2O3)CNC4=O)C(C)(C)C1O` (stereo not given), the Potency entry in test [1], in test [2], in test [3], in test [4], in test [5] and in test [6] was “inactive” throughout.
For `CC1(C)C(=O)N2c3ccccc3C(O)(CC(C(=O)O)n3cnc4ccccc4c3=O)C2N1O` (stereo not given), the Potency result in test [1], in test [2], in test [3], in test [4], in test [5] and in test [6] was “inactive” in each case.
`C=C1CC[C@@H]2[C@@](C)(CO[C@@H]3O[C@H](CO)[C@@H](O)[C@H](O)[C@H]3O)[C@H](O)CC[C@@]2(C)[C@@H]1CC/C(C)=C/CO[C@@H]1O[C@H](CO)[C@@H](O)[C@H](O)[C@H]1O`: the Potency entry in test [1], in test [2], in test [3], in test [4], in test [5] and in test [6] was “inactive” throughout.
Regarding `COc1ccc(/C=C/C(=O)O[C@@H]2[C@@H](OC(C)=O)[C@@H](OC(C)=O)[C@H](O[C@H]3[C@@H]4C=CO[C@@H](O[C@@H]5O[C@H](CO)[C@@H](O)[C@H](O)[C@H]5O)[C@@H]4[C@@]4(CO)O[C@@H]34)O[C@H]2C)cc1`, the Potency result in test [1], in test [2], in test [3], in test [4], in test [5] and in test [6] was “inactive” each time.
With `O=C(O)c1ccnc2cc(C(OCC3CCC(F)(F)CC3)c3ccccc3Cl)[nH]c12` (stereo not given), the Potency entry in test [1], in test [2], in test [3], in test [4], in test [5] and in test [6] was “inactive” in each case.
Take `COC(=O)[C@]1(C)CCC[C@@]2(C)[C@@H]3CC[C@@H]4C[C@@]3(CC[C@@H]21)C[C@H]4C(=O)O`: the Potency entry in test [1], in test [2], in test [3], in test [4], in test [5] and in test [6] was “inactive” throughout.
Consider `C/C=C(/C)C(=O)OC1C2OC2C2(CO2)C2C3OC(=O)C(C)C3CCC12C` (stereo not given), for which the Potency result in test [1], in test [2], in test [3], in test [4], in test [5] and in test [6] was “inactive” throughout.
For the compound `C/C=C(\C)C(=O)OC1C(C)C2(O)C3C=C(C)C(=O)C3CC(CO)=CC2C2C(C)(C)C12OC(C)=O` (stereo not given), the Potency entry in test [1], in test [2], in test [3], in test [4], in test [5] and in test [6] was “inactive” in each case.
Take `COc1c2cc(c(O[C@@H]3O[C@H](CO)[C@@H](O)[C@H](O)[C@H]3O)c1OC)CCCCC(O)CCc1ccc(O)c-2c1` (stereo not given in full): the Potency entry in test [1], in test [2], in test [3], in test [5] and in test [6] was “inactive” throughout. Moreover, the Potency in test [4] is 6.53 µM (active).
As for `CC1(C)CC[C@]2(C(=O)O)CC[C@]3(C)C(=CCC4[C@@]5(C)C(=O)C[C@H](O)[C@@](C)(CO)C5CC[C@]43C)[C@@H]2C1` (stereo not given in full), the Potency result in test [1], in test [2], in test [3], in test [4], in test [5] and in test [6] was “inactive” in each case.
Regarding `CC1(O)CCC2C(C3C1CCC3(C)O)C2(C)C` (stereo not given), the Potency result in test [1], in test [2], in test [3], in test [4], in test [5] and in test [6] was “inactive” in each case.
For the compound `CC(C)C1(O)C=C2C(=O)CC3C(C)(C(=O)O)CCCC3(C)C2CC1` (stereo not given), the Potency result in test [1], in test [2], in test [3], in test [4], in test [5] and in test [6] was “inactive” throughout.
Turning to `N#CC1C(=O)N=C(c2cc(Cl)ccc2O)C=C1c1cc(OCc2ccccc2)cc(OCc2ccccc2)c1` (stereo not given), the Potency entry in test [1], in test [2], in test [3], in test [4], in test [5] and in test [6] was “inactive” throughout.
As to `CC(=O)C1CCC(=O)N1Cc1ccccc1` (stereo not given), the Potency result in test [1], in test [2], in test [3], in test [4], in test [5] and in test [6] was “inactive” throughout.
Turning to `O=C(O[C@@H]1O[C@H](CO)[C@@H](O)[C@H](O)[C@H]1O)c1ccccc1`, the Potency entry in test [1], in test [2], in test [3], in test [5] and in test [6] was “inactive” each time. In test [4], the Potency was 23.8 µM (active).
`C=C1C2(C)CC3C4(C)OC(C5OC56C4=CC(=O)OC6(C)C)C3(C)C13C(=O)OC(C)C3(O)C2=O` (stereo not given): the Potency result in test [1], in test [2], in test [3], in test [4], in test [5] and in test [6] was “inactive” each time.
Regarding `COc1ccc(CC(=O)NCc2ccccc2-c2ccccc2C(=O)NCCc2cccnc2)cc1`, the Potency result in test [1], in test [2], in test [3], in test [4], in test [5] and in test [6] was “inactive” each time.
Consider `CC(=O)OCC1=CCC2C(C)(C)CCCC2(C)C12CCC(C)(CC(=O)O)O2` (stereo not given), for which the Potency entry in test [1], in test [2], in test [3], in test [4], in test [5] and in test [6] was “inactive” in each case.
